Test results reported in PubChem BioAssay (NCATS).
Results filed as inconclusive are left out. Activity calls are given as the source filed them. Unless noted, calls follow the shape of the dose curve; as a rule, active = well fitted curve in the direction sought with a large enough effect; inconclusive = small, poorly fitted or top-dose-only effect, or another doubt; inactive = no such curve, though single readings can be large; an effect the other way counts as inactive or inconclusive.

How the values were obtained:
[1] = qHTS to identify inhibitors of the type 1 interferon - major histocompatibility complex class I in skeletal muscle: primary screen against the NCATS LOPAC collection (AID 1347405);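 also: human myoblasts with HiBiT tag on endogenous HLA-B stimulated by IFN-beta; lytic HiBiT luminescence reporting HLA-B protein level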
Outline: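 IFN-beta-stimulated (4 ng/ml) HLA-B HiBiT knock-in myoblasts, compound-treated 24 hrs up to 46 uM final; signal via LgBiT complementation and furimazine luminescence.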

[2] = qHTS to identify inhibitors of the type 1 interferon - major histocompatibility complex class I in skeletal muscle: primary screen against the NCATS Pharmaceutical Collection (AID 1347407);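 also: luminescence of HiBiT knocked into endogenous HLA-B as interferon-induced MHC class I level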
Outline: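 Luminescence from HiBiT-tagged endogenous HLA-B*08:01 served as the read-out of IFN-beta-induced MHC class I in CRISPR-engineered C25cl48 myoblasts. Cells received 4 ng/ml IFN-beta plus compound (high final 46 uM, […]) for 24 h.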

[3] = qHTS for inhibitors of adenylyl cyclases using a fission yeast platform: a pilot screen against the NCATS LOPAC library (AID 1347410)
Outline: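 Fission yeast qHTS: CHP2027 cells (AC9-GNAS-PDE4D2, fbp1-GFP), 5x10^6 cells/mL working density, EMM + His/Lys/Ura; LOPAC at up to 57 µM final; 18 h dark, 30C; GFP by laser cytometry. DPI positive control, DMSO vehicle.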

[4] = qHTS to identify inhibitors of the type 1 interferon - major histocompatibility complex class I in skeletal muscle: primary screen against the NCATS Mechanism Interrogation Plate v5.0 (MIPE) Libary (AID 1347411); also: nearly all actives have a fitted effect of over 65% in size
Outline: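 IFN-beta-driven (4 ng/ml) HLA-B-HiBit expression in CRISPR-tagged C25cl48 myoblasts; compounds 11-pt, 1:3, max 46 uM, 24 hr exposure; lytic NanoLuc complementation luminescence.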

[5] = target: Protein phosphatase 1D (Homo sapiens) (UniProt O15297); assay: Rhodamine-PBP qHTS Assay for Modulators of WT P53-Induced Phosphatase 1 (WIP1) (AID 1347425)
Sequence of Protein phosphatase 1D (Homo sapiens) (O15297 whole entry, looked up): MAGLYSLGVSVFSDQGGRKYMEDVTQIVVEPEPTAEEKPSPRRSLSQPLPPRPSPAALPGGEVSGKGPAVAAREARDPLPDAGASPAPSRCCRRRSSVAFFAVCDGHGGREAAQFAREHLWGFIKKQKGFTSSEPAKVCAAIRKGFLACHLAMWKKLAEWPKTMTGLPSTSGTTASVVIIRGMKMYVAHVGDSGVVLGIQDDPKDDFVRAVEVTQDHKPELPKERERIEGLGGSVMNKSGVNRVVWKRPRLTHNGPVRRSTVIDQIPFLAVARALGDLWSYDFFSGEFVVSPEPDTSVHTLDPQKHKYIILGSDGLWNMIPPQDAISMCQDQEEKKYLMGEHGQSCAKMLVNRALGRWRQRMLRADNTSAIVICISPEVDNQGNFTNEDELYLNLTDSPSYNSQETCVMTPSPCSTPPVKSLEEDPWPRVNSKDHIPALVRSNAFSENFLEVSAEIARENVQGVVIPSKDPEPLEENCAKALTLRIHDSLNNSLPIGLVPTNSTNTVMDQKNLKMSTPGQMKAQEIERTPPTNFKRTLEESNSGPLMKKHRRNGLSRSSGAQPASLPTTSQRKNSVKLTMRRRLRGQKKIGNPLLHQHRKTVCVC
Outline: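 WIP1 (5 nM final) was preincubated with compound for 1 hour at room temperature. It then dephosphorylated 10 uM VEPPL-pS-QETFS peptide in Tris-HCl pH 7.5 with 30 mM MgCl2. Released Pi was detected by 10 uM Rh-PBP fluorescence (ex 525/em 598 nm) read at 1-min intervals for 11 min, as delta f1 - f0.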

[6] = Validation qHTS assay for inhibitors of Activation Induced Cytidine Deaminase (AID): UDG Counterscreen signal (AID 1347427)
Outline: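 Fluorescence at 560 nm excitation, 665 nm emission reports UDG signal after 250 mM NaOH (2x) addition and 30 min. Enzymes (AID 1 uM, UDG 2 U/mL, at 4/3x) preincubated 10 min with compound, then 4 h with 4x 250 nM DJC20/DJC23 substrate at room temperature.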

[7] = target: Single-stranded DNA cytosine deaminase (Homo sapiens) (UniProt Q9GZX7); assay: Validation qHTS assay for inhibitors of Activation Induced Cytidine Deaminase (AID): AID signal (AID 1347429)
Sequence of Single-stranded DNA cytosine deaminase (Homo sapiens) (Q9GZX7 whole entry, looked up): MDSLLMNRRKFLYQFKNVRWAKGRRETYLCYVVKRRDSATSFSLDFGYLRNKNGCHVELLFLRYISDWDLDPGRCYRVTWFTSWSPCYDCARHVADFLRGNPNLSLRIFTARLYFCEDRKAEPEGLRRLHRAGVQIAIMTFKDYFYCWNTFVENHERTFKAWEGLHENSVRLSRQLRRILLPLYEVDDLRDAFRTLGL
Outline: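 Compounds (up to 114 uM final) are tested against AID plus UDG using DJC20/DJC23 FRET substrate. Reactions incubate 4 hr at room temperature, receive NaOH for 30 min, and are read at Ex 540/Em 590 nm.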

[8] = Primary qHTS for inhibitors of SARS-S pseudo-typed particle cell entry (AID 1479145; calls by dose curve; also: nearly all actives have a fitted effect of over 45% in size)
[9] = Primary qHTS for Huh7 cytotoxicity: counterscreen for inhibitors of MERS-S pseudotyped particle cell entry (AID 1479147; calls by dose curve)
[10] = Primary qHTS for Vero E6 cytotoxicity: counterscreen for inhibitors of SARS-S pseudo-typed particle cell entry (AID 1479150; calls by dose curve)
[11] = Primary qHTS for inhibitors of La Crosse Virus (LACV) - induced cell death in SH-SY5Y cells (AID 1508616);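 also: top concentration of the series differs between compounds; higher means more rescue of cells from virus-induced death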
Outline: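 Screening measures cell viability in LACV-infected SH-SY5Y cultures. Compound was added before virus (0.01 MOI), and ATP was detected by luminescence 6 days later.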

[12] = target: Calcium and integrin-binding protein 1 (Homo sapiens) (UniProt Q99828); assay: Validation qHTS for Identification of Calcium Integrin Binding protein 1 (CIB1) Competitor (AID 1508618)
Sequence of Calcium and integrin-binding protein 1 (Homo sapiens) (Q99828 whole entry, looked up): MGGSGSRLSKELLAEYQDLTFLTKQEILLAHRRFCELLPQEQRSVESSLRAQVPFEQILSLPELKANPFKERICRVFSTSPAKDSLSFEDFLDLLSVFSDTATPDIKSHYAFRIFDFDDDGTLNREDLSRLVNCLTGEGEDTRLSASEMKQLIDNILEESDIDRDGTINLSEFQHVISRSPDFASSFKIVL
Outline: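 Fluorescence polarization with 1 uM CIB1-GST and 100 nM FITC-alphaIIb peptide in HEPES pH 7.4, NaCl, 5 mM CaCl2, Tween20. Compounds at up to 114 uM final, preincubated with protein 15 min; read after 15 min more at RT.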

[13] = target: Protein phosphatase 1D (Homo sapiens) (UniProt O15297); assay: RapidFire Mass Spectrometry qHTS Assay for Modulators of WT P53-Induced Phosphatase 1 (WIP1) (AID 1347424);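 also: amount of dephosphorylated VEPPL-S-QETFS peptide product formed by WIP1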; also: potency is read from the fitted curve at half-maximal effect
Outline: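 RapidFire mass spectrometry measured dephosphorylated peptide after 5 min room-temperature reaction of 2 uM VEPPL-pS-QETFS with 10 nM WIP1 (50 mM Tris-HCl pH 7.5, 30 mM MgCl2, 0.1 mM EGTA, BSA), following 1 hr compound preincubation; 1 uM isotope-labelled product standard.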

[14] = Primary qHTS for inhibitors of MERS-S pseudo-typed particle cell entry (AID 1479149; calls by dose curve; also: nearly all actives have a fitted effect of over 60% in size)

Measured: Potency

CN1C(=O)CCS(=O)(=O)C1c1ccc(Cl)cc1 (stereo unspecified)
not listed: [13] | [14]
inactive: all other assays above

O=C(Nc1ccc(Br)cc1)c1cc(Br)cc(Br)c1O
inactive: [2] | [5] | [11]
active: [13] 3.16 µM

CC[N+]1(CC)CCC(OC(=O)C(O)(c2ccccc2)c2ccccc2)C1 (stereo unspecified)
inactive: [2] | [13] | [5] | [11]

[N-]=[N+]=CC(=O)OC[C@H](N)C(=O)O
inactive: [2] | [13] | [5] | [11]

CN1CCC(O)(c2ccc(F)cc2)C(C(=O)c2ccc(F)cc2)C1 (stereo unspecified)
inactive: [2] | [13] | [5] | [11]

CCCCCCC(=O)CCCCCC/C=C/C[C@@H](O)[C@H](O)[C@@](N)(CO)C(=O)O
inactive: [2] | [13] | [5] | [11]

CC(C(=O)c1ccccc1)N(C)C (stereo unspecified)
inactive: [2] | [13] | [5] | [11]

CNCC(=O)c1ccc(O)c(O)c1
inactive: [2] | [13] | [5] | [11]

CCN[C@@H](C)Cc1cccc(C(F)(F)F)c1
inactive: [2] | [13] | [5] | [11]

C[C@H](N)C(=O)c1ccccc1
inactive: [2] | [13] | [5] | [11]

CCC(C)(C)c1ccc(O)cc1
inactive: [2] | [13] | [5] | [11]

CC(=O)C1CCOC1=O (stereo unspecified)
inactive: [2] | [13] | [5] | [11]

COc1cc(OC)c(OC)cc1C=O
inactive: [2] | [13] | [5] | [11]

CCN[C@H](C)Cc1cccc(C(F)(F)F)c1
inactive: [2] | [13] | [5] | [11]

CCC(CC)(CNC(=O)CCCO)c1cccc(OC)c1
inactive: [2] | [13] | [5] | [9] | [14] | [11]

CN1C(=O)NC(=O)C(C)(C2=CCCCC2)C1=O (stereo unspecified)
inactive: [2] | [13] | [5] | [9] | [14] | [10] | [11]

C[C@]12CCC(=O)C=C1CC[C@@H]1[C@H]3CC[C@](C)(O)[C@@]3(C)CC[C@@H]12
inactive: [2] | [13] | [5] | [11]

CCCCCCCCCC(=O)O[C@H]1CC[C@H]2[C@@H]3CCC4=CC(=O)CC[C@@H]4[C@H]3CC[C@]12C
inactive: [2] | [13] | [5] | [11]

COc1cc(CC(C)N)cc(OC)c1OC (stereo unspecified)
inactive: [2] | [13] | [5] | [11]

C#C[C@]1(O)CC[C@H]2[C@@H]3CCC4=CC(=O)CC[C@]4(C)[C@H]3CC[C@@]21C
inactive: [2] | [13] | [5] | [11]

NC(=O)CS(=O)C(c1ccccc1)c1ccccc1 (stereo unspecified)
inactive: [2] | [13] | [5] | [11]

C[C@H]1[C@@H]2Cc3ccc(O)cc3[C@@]1(C)CCN2C
inactive: [2] | [13] | [5] | [11]
